Measured values reported in PubChem BioAssay (Tox21).
Records with an inconclusive call do not appear. The source made the active and inactive calls. Unless noted, the call rests on the fitted dose curve; in most records, active means well fitted curve in the direction sought with a large enough effect in the repeat runs; inconclusive means weak or mixed curves; inactive means no such curve, though single readings can be large; an effect the other way counts as inactive or inconclusive.

Tests used:
[1] = qHTS assay to identify small molecule antagonists of the thyroid receptor (TR) signaling pathway - cell viability counter screen (AID 743064); further: nearly all actives have a fitted effect of over 50% in size
Method in brief: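 Same-well viability check: GH3.TRE-Luc cells stimulated with 1 nM T3 alongside test compound for 23.5 h, followed by CellTiter-Fluor fluorescence.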

[2] = qHTS assay to identify small molecule antagonists of the thyroid receptor (TR) signaling pathway (AID 743065); further: series mostly up to about 70 µM; nearly all actives have a fitted effect of over 55% in size
Method in brief: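 GH3.TRE-Luc rat pituitary cells (two TREs driving luciferase) were dosed with compound, then stimulated with 1 nM T3 (final) for 23.5 h at 37 C. ONE-Glo luminescence was the read-out, with CellTiter-Fluor fluorescence as the cytotoxicity counter-screen.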

[3] = tested on: thyroid hormone receptor (rat, GH3 cells); experiment: qHTS assay to identify small molecule agonists of the thyroid receptor (TR) signaling pathway (AID 743066; calls by dose curve)
[4] = qHTS assay to identify small molecule antagonists of the estrogen receptor alpha (ER-alpha) signaling pathway - cell viability counter screen (AID 743074; calls by dose curve;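 further: HEK293 cells carrying ER-alpha-UAS-bla reporter stimulated with 17beta-estradiol; nearly all actives have a fitted effect of over 45% in size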)
[5] = qHTS assay to identify small molecule antagonists of the estrogen receptor alpha (ER-alpha) signaling pathway using the BG1 cell line - cell viability counter screen (AID 743081);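 further: compound given together with 17beta-estradiol as the ER stimulus; series mostly up to about 70 µM; nearly all actives have a fitted effect of over 45% in size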
Aromatase (Homo sapiens) = Aromatase (Homo sapiens) (UniProt P11511); experiment: qHTS assay to identify aromatase inhibitors (AID 743083); further: series mostly up to about 70 µM; nearly all actives have a fitted effect of over 55% in size
[6] = qHTS assay to identify aromatase inhibitors - cell viability counter screen (AID 743084);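 further: cells stimulated with testosterone during compound exposure; nearly all actives have a fitted effect of over 55% in size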
[7] = molecular target: Aryl hydrocarbon receptor (Homo sapiens) (UniProt P35869); experiment: qHTS assay to identify small molecule that activate the aryl hydrocarbon receptor (AhR) signaling pathway (AID 743085); further: nearly all actives have a fitted effect of over 15% in size; further: potency means the concentration at half of the fitted maximal effect;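 on activation: HG2L7.5c1 human HepG2 liver cells with stably integrated DRE-driven firefly reporter; series mostly up to about 70 µM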
Method in brief: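 Reporter assay in engineered HepG2 line HG2L7.5c1, whose plasmid carries twenty dioxin responsive elements upstream of firefly luciferase. Treatment lasted 24 h at 37C; ONE-Glo luminescence gauged induction.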

[8] = qHTS assay to identify small molecule that activate the aryl hydrocarbon receptor (AhR) signaling pathway - cell viability counter screen (AID 743086);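 further: HepG2 liver cells carrying the AhR DRE luciferase reporter; series mostly up to about 70 µM; nearly all actives have a fitted effect of over 45% in size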
Method in brief: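 HepG2-AhR-luc (HG2L7.5c1) cells, 4000/well, treated 24 h at 37 C with compound; viability measured as CellTiter-Fluor fluorescence after 30 min in the same wells as the luciferase read.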

[9] = molecular target: Peroxisome proliferator-activated receptor gamma (Homo sapiens) (UniProt P37231); experiment: qHTS assay to identify small molecule agonists of the peroxisome proliferator-activated receptor gamma (PPARg) signaling pathway (AID 743094; active means well fitted activation curve with a large enough effect in the signal ratio in the repeat runs, not every such curve was filed as active; the % refers to the signal ratio)
Method in brief: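 Following 5 h plating at 37C, PPARg-bla HEK293H cells receive compound or DMSO for 17 h; fluorescence intensity is recorded after LiveBLAzer B/G loading for 1 h at room temperature.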

[10] = molecular target: Peroxisome proliferator-activated receptor gamma (Homo sapiens) (UniProt P37231); experiment: qHTS assay to identify small molecule antagonists of the peroxisome proliferator-activated receptor gamma (PPARg) signaling pathway (AID 743191; calls by dose curve; further: series mostly up to about 63 µM; nearly all actives have a fitted effect of over 30% in size)
Method in brief: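 GeneBLAzer PPARg UAS-bla HEK293H cells, 5 h post-plating, exposed to compounds 17 h at 37C. LiveBLAzer B/G FRET substrate added for 1 h at room temperature; beta-lactamase reporter read by fluorescence intensity.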

[11] = qHTS assay to identify small molecule antagonists of the peroxisome proliferator-activated receptor gamma (PPARg) signaling pathway - cell viability counter screen (AID 743194); further: nearly all actives have a fitted effect of over 55% in size
Method in brief: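 Cytotoxicity counter screen in PPARg-bla HEK293H cells, same wells as reporter assay. Compounds plus 50 nM rosiglitazone (final) for 17 h at 37 C, then viability read by CellTiter-Glo luminescence.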

[12] = qHTS assay for small molecule agonists of the antioxidant response element (ARE) signaling pathway (AID 743202; active means well fitted activation curve with a large enough effect in the signal ratio in the repeat runs, not every such curve was filed as active; the % refers to the signal ratio)
Method in brief: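 ARE-bla HepG2 cells (beta-lactamase reporter under the antioxidant response element), plated 5 hours, then exposed to compounds 16 hours at 37 C. LiveBLAzer B/G FRET substrate added for 2 hours at room temperature; fluorescence intensity read.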

[13] = qHTS assay for small molecule agonists of the antioxidant response element (ARE) signaling pathway - cell viability counter screen (AID 743203; calls by dose curve; further: nearly all actives have a fitted effect of over 55% in size)
Method in brief: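 Compounds in DMSO were pinned onto ARE-bla HepG2 cells plated 5 hrs earlier at 2,000 cells/well. Sixteen hours later at 37C/5% CO2, CellTiter-Glo was added and luminescence measured after 30 min at room temperature.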

[14] = qHTS assay for small molecule activators of the heat shock response signaling pathway - cell viability counter screen (AID 743209); further: nearly all actives have a fitted effect of over 50% in size
Method in brief: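 Counter screen for cytotoxicity in HeLa HSE-bla reporter cells. Treatment was 5 h at 37 C; viability was detected by luminescent ATP assay (CellTiter-Glo) in the same wells as the beta-lactamase read.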

[15] = qHTS assay for small molecule activators of the heat shock response signaling pathway (AID 743210; active means well fitted activation curve with a large enough effect in the signal ratio in the repeat runs, with a control signal flat, not every such curve was filed as active; the % refers to the signal ratio; further: series mostly up to about 63 µM)
Method in brief: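 HSE-bla HeLa cells (beta-lactamase reporter under heat shock response elements), plated overnight, then exposed to compounds 5 h at 37 C; LiveBLAzer B/G FRET substrate added, 2.5 h at room temperature, fluorescence intensity read.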

[16] = molecular target: Estrogen receptor (Homo sapiens) (UniProt P03372); experiment: qHTS assay to identify small molecule agonists of the estrogen receptor alpha (ER-alpha) signaling pathway using the BG1 cell line (AID 743079); further: nearly all actives have a fitted effect of over 20% in size
[17] = qHTS assay to identify small molecule antagonists of the estrogen receptor alpha (ER-alpha) signaling pathway using the BG1 cell line (AID 743080; calls by dose curve;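 further: BG1 cells stimulated with 17beta-estradiol alongside compound; series mostly up to about 70 µM; nearly all actives have a fitted effect of over 25% in size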)
Method in brief: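 BG1-Luc-4E2 cells (endogenous full-length ER-alpha, 4xERE luciferase) hormone-starved 5 days in charcoal-stripped FBS, plated 4,000/well for 24 h, then compound plus 17beta-estradiol for 21.5 h at 37 C; ONE-Glo luminescence read.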

[18] = molecular target: Estrogen receptor (Homo sapiens) (UniProt P03372); experiment: qHTS assay to identify small molecule agonists of the estrogen receptor alpha (ER-alpha) signaling pathway (AID 743075; calls by dose curve;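 further: HEK293 GripTite cells with ER-alpha and UAS-driven beta-lactamase reporter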)

Measured: Potency

Chain of Aryl hydrocarbon receptor (Homo sapiens) (P35869 whole entry, looked up): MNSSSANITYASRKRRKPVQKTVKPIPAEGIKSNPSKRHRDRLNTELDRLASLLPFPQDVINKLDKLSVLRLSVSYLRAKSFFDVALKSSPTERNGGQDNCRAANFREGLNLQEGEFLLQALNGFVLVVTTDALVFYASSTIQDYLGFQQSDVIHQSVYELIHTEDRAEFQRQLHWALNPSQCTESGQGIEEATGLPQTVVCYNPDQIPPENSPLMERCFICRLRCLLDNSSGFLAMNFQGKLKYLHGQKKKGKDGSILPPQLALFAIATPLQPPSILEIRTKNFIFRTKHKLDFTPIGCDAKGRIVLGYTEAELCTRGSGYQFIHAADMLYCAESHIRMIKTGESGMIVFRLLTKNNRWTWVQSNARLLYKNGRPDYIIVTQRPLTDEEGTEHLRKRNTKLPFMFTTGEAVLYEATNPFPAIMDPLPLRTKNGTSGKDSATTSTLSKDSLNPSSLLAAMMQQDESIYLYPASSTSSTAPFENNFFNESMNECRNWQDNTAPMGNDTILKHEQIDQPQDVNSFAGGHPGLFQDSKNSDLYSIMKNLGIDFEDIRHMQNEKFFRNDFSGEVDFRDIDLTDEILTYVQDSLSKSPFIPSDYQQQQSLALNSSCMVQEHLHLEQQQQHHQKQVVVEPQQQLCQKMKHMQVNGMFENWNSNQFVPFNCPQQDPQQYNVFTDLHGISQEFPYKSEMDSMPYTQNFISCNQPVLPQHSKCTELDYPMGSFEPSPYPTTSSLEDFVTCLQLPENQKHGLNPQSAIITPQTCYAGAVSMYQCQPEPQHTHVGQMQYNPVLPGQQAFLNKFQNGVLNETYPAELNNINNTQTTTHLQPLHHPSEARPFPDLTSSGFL
Chain of Aromatase (Homo sapiens) (P11511 whole entry, looked up): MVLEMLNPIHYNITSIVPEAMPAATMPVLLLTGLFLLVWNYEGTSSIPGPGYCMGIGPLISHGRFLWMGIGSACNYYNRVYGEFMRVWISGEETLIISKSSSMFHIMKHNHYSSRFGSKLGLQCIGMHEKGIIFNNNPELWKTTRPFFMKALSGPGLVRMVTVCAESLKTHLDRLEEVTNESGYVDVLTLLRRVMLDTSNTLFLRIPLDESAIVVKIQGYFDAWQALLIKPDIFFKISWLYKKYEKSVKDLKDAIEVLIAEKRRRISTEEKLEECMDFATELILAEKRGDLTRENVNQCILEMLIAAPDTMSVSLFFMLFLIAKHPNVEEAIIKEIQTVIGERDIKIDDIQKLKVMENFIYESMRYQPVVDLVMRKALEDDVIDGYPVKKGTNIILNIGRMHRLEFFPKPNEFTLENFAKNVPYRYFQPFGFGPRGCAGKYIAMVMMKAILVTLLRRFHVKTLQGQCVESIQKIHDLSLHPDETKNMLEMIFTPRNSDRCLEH
Chain of Estrogen receptor (Homo sapiens) (P03372 whole entry, looked up): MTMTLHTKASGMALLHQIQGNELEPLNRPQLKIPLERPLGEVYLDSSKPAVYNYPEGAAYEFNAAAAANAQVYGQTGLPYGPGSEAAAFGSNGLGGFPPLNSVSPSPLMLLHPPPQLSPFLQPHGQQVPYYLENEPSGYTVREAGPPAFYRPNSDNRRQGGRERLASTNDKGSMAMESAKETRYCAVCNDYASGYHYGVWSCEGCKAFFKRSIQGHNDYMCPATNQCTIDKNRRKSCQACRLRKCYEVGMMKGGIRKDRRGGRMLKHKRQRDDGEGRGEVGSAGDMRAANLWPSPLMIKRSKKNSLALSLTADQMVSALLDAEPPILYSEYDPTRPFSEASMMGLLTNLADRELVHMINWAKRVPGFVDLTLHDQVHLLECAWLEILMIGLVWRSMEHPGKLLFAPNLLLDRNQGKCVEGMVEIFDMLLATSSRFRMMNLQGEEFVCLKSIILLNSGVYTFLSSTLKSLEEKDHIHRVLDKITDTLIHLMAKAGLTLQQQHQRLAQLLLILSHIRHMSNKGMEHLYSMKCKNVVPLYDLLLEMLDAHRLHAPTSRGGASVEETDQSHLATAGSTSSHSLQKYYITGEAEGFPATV
Chain of Peroxisome proliferator-activated receptor gamma (Homo sapiens) (P37231 whole entry, looked up): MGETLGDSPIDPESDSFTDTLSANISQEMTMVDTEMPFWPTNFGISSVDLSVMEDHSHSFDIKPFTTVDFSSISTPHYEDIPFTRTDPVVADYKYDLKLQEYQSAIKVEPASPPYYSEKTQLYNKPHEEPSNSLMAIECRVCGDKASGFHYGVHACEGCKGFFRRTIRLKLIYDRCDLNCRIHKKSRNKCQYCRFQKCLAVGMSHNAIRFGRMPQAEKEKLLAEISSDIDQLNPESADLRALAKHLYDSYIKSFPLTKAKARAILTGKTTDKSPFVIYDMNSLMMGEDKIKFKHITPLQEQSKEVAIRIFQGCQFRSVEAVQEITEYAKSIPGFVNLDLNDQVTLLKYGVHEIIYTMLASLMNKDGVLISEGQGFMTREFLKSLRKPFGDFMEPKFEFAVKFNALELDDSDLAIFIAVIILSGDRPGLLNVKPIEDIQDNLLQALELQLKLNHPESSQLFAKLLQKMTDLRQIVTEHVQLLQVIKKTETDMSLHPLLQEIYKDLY

CC(=O)c1cc(C)oc1C
not listed: [16] | [17] | [18]
inactive: all other assays above

CC(=O)CCC1=C(C)CCCC1(C)C
not listed: [12] | [14] | [15] | [18]
inactive: all other assays above

C/C=C(\C)C(=O)OCCc1ccccc1
not listed: [10] | [12] | [16] | [17] | [18]
inactive: all other assays above

CCCCC1CCC(O)CC1 (centres undefined)
not listed: [7] | [14] | [16] | [17] | [18]
inactive: all other assays above

CC(=O)CC(=O)OC(C)(C)C
not listed: [10] | [12] | [14] | [16]
inactive: all other assays above

CC(O)CC(C)O (centres undefined)
not listed: [7] | [16] | [17] | [18]
inactive: all other assays above

CC(=O)O[Si](C)(OC(C)=O)OC(C)=O
not listed: [7] | [16] | [17] | [18]
inactive: all other assays above

CC(=O)OC(C)=O
not listed: [7] | [14] | [15] | [16] | [17] | [18]
inactive: all other assays above

CC1=NN(c2ccc(S(=O)(=O)O)cc2)C(=O)C1
not listed: [9] | [16] | [17] | [18]
inactive: all other assays above

COS(=O)(=O)O
not listed: [9] | [10] | [12] | [15] | [16] | [17] | [18]
inactive: all other assays above

CCCCCC/C=C/C(=O)OC
not listed: [7] | [10] | [16] | [17] | [18]
inactive: all other assays above

COc1c2occc2c(OC)c2c(=O)cc(C)oc12
active: [7] 114 nM
not listed: [4] | [16] | [17] | [18]
inactive: all other assays above

C=CC(=O)CCCCC
not listed: [4] | [10] | [16] | [17] | [18]
inactive: all other assays above

C=CCOC(=O)CCCCCC
not listed: [2] | [3] | [10] | [16] | [17] | [18]
inactive: all other assays above

CC(=O)C(C)O (centres undefined)
not listed: [2] | [3] | [7] | [14] | [16] | [17] | [18]
inactive: all other assays above

O=C(O)CSCC(=O)NC1CCSC1=O (centres undefined)
not listed: [7] | [9] | [16] | [17] | [18]
inactive: all other assays above

OCCN1CCOCC1
not listed: [4] | [9] | [12]
inactive: all other assays above

O=C(O)CONC(=O)c1ccccc1
not listed: Aromatase (Homo sapiens) | [6] | [7] | [9] | [10] | [16] | [17] | [18]
inactive: all other assays above

CC(=O)O[C@@H]1CC2CCC1(C)C2(C)C (some centres undefined)
not listed: [2] | [3] | [16] | [17] | [18]
inactive: all other assays above

CCCCCCCCCOC(=O)CCCCC(=O)OCCCCCCC
not listed: [2] | [3] | [10] | [12] | [16] | [17] | [18]
inactive: all other assays above
